As usually defined, the inhibition is the drop in the measured response relative to a control, in per cent.

The campaign covered roughly 320,000 compounds. About 2,100 (0.66%) were called active. Many of the other results were omitted from the sample, so actives are more common in it than they were. A number with no mark means an inactive call.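 How the source made its calls: active means inhibition above the mean inhibition of all tested compounds plus 3 SD, set per campaign (cut at about 40% in these data); inactive means the rest.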

Induced myeloid leukemia cell differentiation protein Mcl-1 (Homo sapiens), sequence (Q07820 whole entry, looked up): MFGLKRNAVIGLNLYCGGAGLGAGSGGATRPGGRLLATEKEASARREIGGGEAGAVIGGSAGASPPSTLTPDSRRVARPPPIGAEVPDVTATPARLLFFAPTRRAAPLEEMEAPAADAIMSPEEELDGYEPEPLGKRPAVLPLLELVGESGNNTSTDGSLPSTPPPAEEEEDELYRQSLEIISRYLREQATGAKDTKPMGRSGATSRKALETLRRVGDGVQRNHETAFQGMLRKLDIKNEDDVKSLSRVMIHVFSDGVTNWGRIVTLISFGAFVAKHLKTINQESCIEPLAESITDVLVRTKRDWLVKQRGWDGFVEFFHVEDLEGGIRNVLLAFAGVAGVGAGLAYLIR

The test addresses Induced myeloid leukemia cell differentiation protein Mcl-1 (Homo sapiens) (UniProt Q07820). As to the kind of experiment: inhibitors of MCL1 binding to BIM-BH3, primary screen, biochemical, fluorescence polarization (AID 2057).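 Further: 0% = DMSO wells and 100% = unlabeled Bim-BH3 peptide control; higher means more loss of mP so more displacement of Bim peptide.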 As to conditions: GST-MCL1 / FITC-Bim-BH3 fluorescence polarization; at 10.9 µM; hits give high values. Background: Polarisation of emitted light reports the rotation of a fluorescent probe.
Take `CCN(CC)S(=O)(=O)c1ccc2[nH]c(=O)cc(C(=O)N(C)C3CCS(=O)(=O)C3)c2c1` (configuration not stated): the inhibition is 7.4%.

For `COc1ccc(Cl)cc1C(=O)OCC(=O)NCc1cccs1`, the inhibition was -2.56%.

In the case of `COc1ccccc1NC(=O)COC(=O)Cc1ccc(S(=O)(=O)N2CCCCC2)s1`, the inhibition is -0.05%.

`CN(c1ccc(OCC(=O)O)cc1)S(=O)(=O)c1ccc2ccccc2c1`: the inhibition is 15.4%.

On to `CCOC(=O)C1CCN(C(=O)Nc2ccc(C)c(Cl)c2)CC1`, for which the inhibition was 4.72%.

In the case of `O=C(c1cccnc1)N(c1cc2sc(=O)oc2c2ccccc12)S(=O)(=O)c1ccccc1`, the inhibition is 23.9%.

For the compound `Cc1ccc(/C=N/NC(=O)COc2ccccc2-c2ccccc2)cc1`, the inhibition was 66.9% (active).

`Cc1ccc(C(=O)NC(=S)Nc2ccccc2C)cc1`: the inhibition is 4.14%.

On to `CCCCCCn1c(CN2CCCC(C)C2)nc2c1c(=O)n(C)c(=O)n2C` (configuration not stated), for which the inhibition was 4.79%.

With `Cc1ccc(C(=O)NC(=S)Nc2ccc(N3CCOCC3)cc2)cc1`, the inhibition is 46.3% (active).

Take `CS(=O)(=O)N1CCc2nc(-c3ccccc3)sc2C1`: the inhibition was 7.75%.

As for `COc1ccc(C2C=C(c3ccc(Br)cc3)Nc3nc(NS(C)(=O)=O)nn32)cc1` (configuration not stated), the inhibition was 175% (active).

Take `Cc1cccc[n+]1CC(=O)c1ccccc1`: the inhibition was 9.96%.

Turning to `CC(C)(C)c1ccc(/C=C2\Oc3c(ccc(O)c3CN3CCN(CCO)CC3)C2=O)cc1`, the inhibition is 49.7% (active).

Turning to `Cc1ccc(C(=O)N/N=C\c2cc(Br)c(Br)o2)cn1`, the inhibition is 46% (active).

With `Cc1cc2oc3ccc(NCCC4CCCN4C)cc3c(=O)c2cc1C` (configuration not stated), the inhibition was 41.8% (active).

For `CCOc1ccccc1NC(=O)C1CCCN(S(=O)(=O)c2ccccc2)C1` (configuration not stated), the inhibition is -2.29%.

For `COC(=O)c1c(NC(=O)c2ccc(S(=O)(=O)N3CCOCC3)cc2)sc2c1CCN(C(C)C)C2`, the inhibition is -0.44%.

As to `COc1ccccc1N1CCN(S(=O)(=O)CCNC(=O)c2ccc(OC(C)C)cc2)CC1`, the inhibition is -5.21%.

On to `O=C(C[n+]1cc(Br)cc2ccccc21)c1ccc(F)cc1`, for which the inhibition was 63.3% (active).

With `Oc1cc2c(cc1O)CN(C(=S)NCCc1ccc(Cl)cc1)CCC2`, the inhibition is 34.4%.

On to `CCCn1c(O)c(CN2CCCC(C)C2)c(C)c(C#N)c1=O` (configuration not stated), for which the inhibition was 57.2% (active).

As for `COc1ccc(S(=O)(=O)N2CCCCC2)cc1NC(=O)c1cc([N+](=O)[O-])ccc1N1CCOCC1`, the inhibition was 3.68%.

As for `CCOC(=O)c1c(N)sc(C(C)=O)c1C`, the inhibition is 12.2%.

Turning to `CCN1CC=C2C(C#N)=C(N)C(C#N)(C#N)[C@H](c3ccoc3)[C@H]2C1`, the inhibition is 171% (active).

As for `CCc1c(-c2ccccc2)nc(N)c(C#N)c1-c1cccs1`, the inhibition was 11.5%.

As for `O=c1[nH]c(=S)[nH]c2[nH]c(=S)[nH]c12`, the inhibition is 92.7% (active).

`Cc1c(C)c2ccc(OCC(=O)N3CCC(C(=O)O)CC3)c(C)c2oc1=O`: the inhibition is -1.79%.

As for `Cc1cc(CNC(=O)C2CCC(=O)N(CCc3ccc(Cl)cc3)C2)no1` (configuration not stated), the inhibition is 2.34%.

With `Cc1cc(Cl)ccc1NNC(=O)c1snnc1C`, the inhibition is 6.52%.

In the case of `COc1ccc(N2CC(C(=O)NCCN3C(=O)S/C(=C\c4cccnc4)C3=O)CC2=O)c(OC)c1` (configuration not stated), the inhibition was 166% (active).

For the compound `O=C(O)c1cc(Cl)c(Cl)cc1C(=O)Nc1cccc2ncccc12`, the inhibition was -1.24%.

As for `Fc1ccc(CNc2nc3ccccc3n3nnnc23)cc1`, the inhibition is 60.1% (active).

Consider `CCOC(=O)N1CCN(C(=O)C(C)NC(=O)c2ccco2)CC1` (configuration not stated), for which the inhibition was -1.38%.

Turning to `COc1ccc(Nc2cc(Cl)ccc2C(=O)O)cn1`, the inhibition was 62.7% (active).

Regarding `Cn1c(Nc2ccccc2)cc(=O)n(C)c1=O`, the inhibition is -3.95%.

For the compound `CC(=O)Nc1ccc(S(=O)(=O)N2CCC(C(=O)NC3CC3)CC2)cc1`, the inhibition is -6.89%.

As to `CSc1ncccc1C(=O)OCc1ccc(Br)cc1`, the inhibition was 4.52%.

Consider `CCCn1c(C2CCCN2c2nc(-c3ccc(OC)cc3)cs2)nc2ccccc21` (configuration not stated), for which the inhibition was 11.8%.

For `COc1ccc(NC(=O)C2=CC(c3ccc(OC)c(OC)c3)=NS(=O)(=O)N2C)cc1`, the inhibition was -1.75%.

As for `COc1ccc(-c2ccc(OC(=O)NC3CCS(=O)(=O)C3)cc2)cc1` (configuration not stated), the inhibition was 5.93%.

On to `CN(CCOc1ccccc1)C(=O)c1cc(-c2ccco2)nc2ccccc12`, for which the inhibition is 46% (active).

As to `C=CCNc1nnc(C)c2ccccc12`, the inhibition was -0.12%.

Regarding `CCCC1OC23CCCCC2C(C#N)(C#N)C1(C#N)C(=N)O3` (configuration not stated), the inhibition is 95.8% (active).

Regarding `Cc1cc(NC(=O)CSc2nc3c(cc2C#N)CCCCC3)no1`, the inhibition is 2.25%.

Turning to `O=C1c2ccccc2C(=O)c2c1cccc2N1CCN(Cc2ccccc2)CC1`, the inhibition was 7.86%.

In the case of `CCNC(=O)CC1C(=O)N(c2ccc(OC)cc2)C(=S)N1CCc1ccncc1` (configuration not stated), the inhibition is -3.91%.

On to `C=CCc1cccc(/C=N/NC(=O)COc2ccc(-n3cnnn3)cc2)c1O`, for which the inhibition is 11.2%.

With `O=C1c2ccccc2C(=O)c2c1cccc2N1CCN(C/C=C/c2ccccc2)CC1`, the inhibition was 13.8%.

With `CC1CC(=O)N(CC(=O)Nc2cccc(Cl)c2)c2ccccc2S1(=O)=O` (configuration not stated), the inhibition was -4.67%.

For `CS(=O)(=O)Nc1ccccc1N=C(c1ccccc1)c1ccccc1`, the inhibition was -1.05%.

Turning to `COCc1cc(=O)n2[nH]c(C)c(-c3ccccc3)c2n1`, the inhibition was 10.3%.

As for `C[N+](C)(CCCCCC[N+](C)(C)CCCN1C(=O)c2cccc3cccc(c23)C1=O)CCCN1C(=O)c2cccc3cccc(c23)C1=O`, the inhibition is -10.5%.

As to `COc1cccc(COc2ccc(N(C)S(=O)(=O)c3ccccc3)cc2)c1`, the inhibition is -7.28%.

Consider `CN1C(=O)/C(=C/c2ccco2)SC1=Nc1cccc(C(=O)O)c1`, for which the inhibition was 44.5% (active).

As to `CN(C(=O)COC(=O)c1nc(Cl)ccc1Cl)C1CCS(=O)(=O)C1` (configuration not stated), the inhibition is -0.55%.

`CC[C@]1(O)CC2CN(CCc3c([nH]c4ccccc34)[C@@](C(=O)OC)(c3cc4c(cc3OC)N(C=O)[C@H]3[C@@](O)(C(=O)OC)[C@H](OC(C)=O)[C@]5(CC)C=CCN6CC[C@]43[C@@H]65)C2)C1` (some centres not stated): the inhibition is 20.2%.

In the case of `CCN(CC)C(=O)CC(c1ccc2c(c1)OCO2)c1c(OC)cc(OC)c2c(-c3ccccc3)cc(=O)oc12` (configuration not stated), the inhibition was 2.43%.

Consider `O=C(c1ccc(OC2CCN(C(=O)c3cccnc3)CC2)cc1)N1CCCCCC1`, for which the inhibition was 1.48%.

As to `Cc1ccc(NC(=S)NC(=O)c2ccc(-c3ccccc3)cc2)cc1`, the inhibition is 4.74%.

Regarding `CC12CCC(C(=O)N(NC(=O)c3ccccc3O)C1=O)C2(C)C` (configuration not stated), the inhibition was 42.7% (active).

As for `COC(=O)CN(c1cccc(C(C)=O)c1)S(C)(=O)=O`, the inhibition is 0.97%.

Take `CC(C)(C)OC(=O)NCCCC1=CC2=CC(=O)C(C)(OC(=O)c3ccco3)C(=O)C2=CO1` (configuration not stated): the inhibition is 81.6% (active).

Consider `COc1ccc(CNc2nc3c(c(=O)[nH]c(=O)n3C)n2Cc2ccccc2)cc1`, for which the inhibition is 5.54%.

On to `O=C(c1ccc(F)c(S(=O)(=O)N2CCOCC2)c1)N(CCc1ccccc1)Cc1ccccc1`, for which the inhibition is 32.4%.

Take `CCN(CC(=O)NC1CCS(=O)(=O)C1)S(=O)(=O)c1ccccc1` (configuration not stated): the inhibition was -7.02%.

Consider `Cc1cccc(-c2nc(Nc3ccc(O)cc3)c3ccccc3n2)c1`, for which the inhibition was 3.74%.

Consider `O=C(NC(=S)Nc1ccc(S(=O)(=O)N2CCOCC2)cc1)c1ccccc1[N+](=O)[O-]`, for which the inhibition is 14.4%.

As for `O=C(NNS(=O)(=O)c1ccccc1)c1cnn(-c2ccc(Cl)cc2)c1C(F)(F)F`, the inhibition was 6.42%.

In the case of `Cc1cc2ccccc2n1CCNC(=O)COc1ccc2ccccc2c1`, the inhibition was 2.6%.

For the compound `COc1ccc(SCCN2CCN(CC(C)C)CCC2=O)cc1`, the inhibition is -4.27%.

Consider `Cc1nc2nc(C)c(NS(=O)(=O)c3ccc(C(C)(C)C)cc3)c(=O)n2[nH]1`, for which the inhibition was 0.66%.

Take `CCC(C)[C@H]1COCCS(=O)(=O)N1Cc1ccc(C)cc1` (some centres not stated): the inhibition is -11.6%.

As to `CC(C)c1csc(CN2CCC(CO)(Cc3ccccc3)CC2)n1`, the inhibition was 8.03%.

`Cc1ccc(C2C(C#N)C(C#N)N3CCCN23)cc1` (configuration not stated): the inhibition is -13.7%.

With `CC(=O)c1ccc(-c2ccc(Cn3c(C)nc4cc(N)c(C)nc43)cc2)cc1`, the inhibition is 8.3%.

Turning to `Nc1nc(NCC(=O)O)nc(N2CCCCCC2)c1[N+](=O)[O-]`, the inhibition was 1.22%.

`COc1ccc(-c2nc(CS(=O)CC(=O)NCc3ccccn3)c(C)o2)cc1` (configuration not stated): the inhibition was 111% (active).

Turning to `Cc1ccc(OCC(=O)Nc2ccccc2Sc2ccc(Cl)cc2)c([N+](=O)[O-])n1`, the inhibition was 3.45%.

Regarding `CCOC(=O)C1CCCN(C(=O)COc2ccc(N(C)S(=O)(=O)c3ccc(C)cc3)cc2)C1` (configuration not stated), the inhibition was -2.82%.

As for `CN(C)[C@@H]1C(=O)C(C(N)=O)=C(O)[C@@]2(O)C(=O)C3=C(O)c4c(O)ccc(Cl)c4[C@@H](O)[C@H]3C[C@@H]12`, the inhibition was 31.5%.

On to `Cc1ccnc(NC(=O)c2ccoc2C)c1`, for which the inhibition was 42.1% (active).

As to `CCc1ccc(-c2cc(C)no2)cc1S(=O)(=O)NCCc1ccc(S(N)(=O)=O)cc1`, the inhibition was 7.69%.

Take `O=C(CCS(=O)(=O)c1ccccc1)NC1CCCC1`: the inhibition is -0.76%.

On to `O=C(CNC(=O)c1ccc(F)cc1)c1ccccc1`, for which the inhibition is -5.56%.

`C/C=C\C=C\C(=O)N1CC2(CC(c3cccc(NC(=O)/C(C)=C\C)c3)=NO2)C[C@H]1C(N)=O` (some centres not stated): the inhibition is 0%.

For `C/C(=N\NC(=O)c1ccoc1C)c1ccccc1O`, the inhibition is 4.86%.

For the compound `Cc1ccc(C(=O)O)cc1-c1ccc(/C=C2\SC(=O)N(CC(=O)Nc3ccc4c(c3)OCO4)C2=O)o1`, the inhibition is 56.2% (active).

Turning to `CCOC(=O)CNc1nc2ccccc2n2c(C)nnc12`, the inhibition was 6.27%.

With `C=CCOC(=O)C1=C(C)N=C2SCCC(=O)N2C1/C=C/c1ccccc1OC` (configuration not stated), the inhibition was -0.33%.

With `O=C1CCN(C(=O)Nc2ccccc2)N1`, the inhibition was -0.78%.

Take `COC/C=C/C1=CC2=CC(=O)C(C)(OC(=O)CCC(=O)OC)C(=O)C2=CO1` (configuration not stated): the inhibition is 64.3% (active).

On to `CCOc1cc(C(=S)N2CCOCC2)ccc1OS(=O)(=O)c1ccc(Br)cc1`, for which the inhibition was 2.62%.

Regarding `Cc1noc(C)c1-c1nc(CSc2ccc(Cl)cc2)no1`, the inhibition is 7.94%.

With `CS(=O)(=O)N(CC(=O)N1CCN(c2ccc(F)cc2)CC1)C1CCCCC1`, the inhibition was -4.24%.

Consider `Cc1ccc(C(=O)Nc2ccc3c(c2)OCO3)cc1S(=O)(=O)N1CCCCC1`, for which the inhibition was 7.58%.

As for `COCCn1c(N)c(N(Cc2ccccc2)C(=O)C2CCCCC2)c(=O)[nH]c1=O`, the inhibition is 0.45%.

For the origin of these results see PubChem BioAssay AID2057 (The Scripps Research Institute Molecular Screening Center, 2009).
